According to the supplement of paper PMC3898565:
Counter-ions that a name gives are not always drawn. ± gives the uncertainty stated by the source.

system: U87; assay: cell viability relative to vehicle control; higher = less growth inhibition (less active); details: 10 µM; 72 h
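Further: viable cell number estimated from Alamar Blue fluorescence read at 560/90, part of a single-dose primary screen of an FDA-approved drug library.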

Structure (SMILES) | cell viability [%]
CN1C(=O)COc2c(C(=O)NC3CN4CCC3CC4)cc(Cl)cc21 (stereo not given) [Azasetron] | 103 ± 1.1
Cc1ccc(-c2nc3ccc(C)cn3c2CC(=O)N(C)C)cc1 | 106 ± 1.9
COc1cccc(C2(O)CCCCC2CN(C)C)c1 (stereo not given) [Tramadol] | 102 ± 2.1
CNCC(O)c1ccc(O)cc1 (stereo not given) | 107 ± 4.5
CN1C(=O)CN=C(c2ccccc2)c2cc([N+](=O)[O-])ccc21 [Nimetazepam] | 108 ± 2.6
COc1ccc(C(CN(C)C)C2(O)CCCCC2)cc1 (stereo not given) | 103 ± 1.8
c1ccc2c3c([nH]c2c1)CNCC3 | 104 ± 1.1
C=C(C)CN1CC[C@]23c4c5ccc(O)c4O[C@H]2c2[nH]c4ccccc4c2C[C@@]3(O)C1C5 | 101 ± 1.4
CCCN1C[C@H](CSC)C[C@@H]2c3cccc4[nH]cc(c34)C[C@H]21 [Pergolide] | 109.4 ± 1
N=C(NCc1ccc(Cl)cc1)SCCCc1c[nH]cn1 [Clobenpropit] | 102 ± 1.4
COc1ccc(CCN)cc1OC [Homoveratrylamine] | 104 ± 1.1
NC(=O)C[S+]([O-])C(c1ccccc1)c1ccccc1 (stereo not given) [Modafinil] | 107 ± 1.4
C=C(C)[C@@H]1[C@H]2OC(=O)[C@@H]1[C@]1(O)C[C@H]3O[C@]34C(=O)O[C@H]2[C@]14C.CC(C)(O)[C@@H]1[C@H]2OC(=O)[C@@H]1[C@]1(O)C[C@H]3O[C@]34C(=O)O[C@H]2[C@]14C [Picrotin - Picrotoxinin] | 105 ± 1.3
CNC(=O)Oc1ccc2c(c1)[C@]1(C)CCN(C)[C@@H]1N2C [Physostigmine] | 93 ± 1.4
CN1CC[C@]23CCCC[C@H]2[C@H]1Cc1ccc(O)cc13 | 101.4 ± 0.14
FC(F)(F)c1cccc(N2CCNCC2)c1 | 109 ± 1.2
O=c1c2ccccc2[se]n1-c1ccccc1 | 107 ± 1.6
CNC1=Nc2ccc(Cl)cc2C(c2ccccc2)=[N+]([O-])C1 | 104 ± 1.7

Structure (SMILES) | cell viability [%]
C=C1C[C@@H]2[C@H](CC[C@]3(C)C(=O)CC[C@@H]23)[C@@]2(C)C=CC(=O)C=C12 | 107 ± 2.5
NC1=NC(=O)C(c2ccccc2)O1 (stereo not given) [Pemoline] | 102.8 ± 0.87
CN1C(=O)CN=C(c2ccccc2)c2cc(Cl)ccc21 [Diazepam] | 98.6 ± 2.1
CC(=O)O[C@H]1C[C@@H]2CC[C@@H]3[C@H](CC[C@@]4(C)[C@H]3C[C@H]([N+]3(C)CCCCC3)[C@@H]4OC(C)=O)[C@@]2(C)C[C@@H]1[N+]1(C)CCCCC1 [Pancuronium] | 103.79 ± 0.081
Oc1ccc2c3c1O[C@H]1[C@@H](O)CC[C@@]4(O)[C@@H](C2)N(CC2CCC2)CC[C@]314 [Nalbuphine] | 99.2 ± 7.3
O=C(O)C(Cl)Cl | 101 ± 1.6
c1ccc(Cn2ccnc2)cc1 | 105 ± 1.2
CCCCC/C=C\C/C=C\C/C=C\C/C=C\CCCC(=O)Nc1ccc(O)cc1 | 100.5 ± 0.91
CN1CC[C@]2(c3cccc(O)c3)Cc3nc4ccccc4cc3C[C@H]2C1 | 103 ± 1.4
COc1ccc2[nH]cc(CCN)c2c1 [5-Methoxytryptamine] | 109 ± 1.3
CCN(CC)CCOC(=O)C(O)(c1ccccc1)c1ccccc1 | 101 ± 3.5
CC[C@]1(O)CC[C@H]2[C@@H]3CCC4=CCCC[C@@H]4[C@H]3CC[C@@]21C [Ethylestrenol] | 101.7 ± 0.91
CCN(C(C)=O)c1cccc(-c2ccnc3c(C#N)cnn23)c1 [Zaleplon] | 111.7 ± 0.3
COC(=O)N1CCN(C(=O)Cc2ccc(Cl)c(Cl)c2)C(CN2CCCC2)C1 (stereo not given) | 105 ± 2.6
COc1ccc2c(c1)[C@]13CCCC[C@@H]1[C@H](C2)N(C)CC3 [d-3-Methoxy-N-methylmorphinan hydrobromide] | 103 ± 1.2
C#CCN(C)[C@H](C)Cc1ccccc1 [Selegiline] | 103 ± 1.2
C[C@]12CCC(=O)C[C@@H]1CC[C@@H]1[C@@H]2CC[C@@]2(C)[C@H]1CC[C@]2(C)O [Mestanolone] | 105.6 ± 0.93
